Experimental data from PubChem BioAssay (Tox21).
Inconclusive results are not listed. Active and inactive are the calls of the source. Unless noted, calls follow the shape of the dose curve; as a rule, active = well fitted curve in the direction sought with a large enough effect in the repeat runs; inconclusive = weak or mixed curves; inactive = no such curve, though single readings can be large; an effect the other way counts as inactive or inconclusive.

What was measured:
[1] = qHTS assay to identify small molecule agonists of H2AX (AID 1224845; active = well fitted activation curve with a large enough effect in the signal ratio in the repeat runs, not every such curve was filed as active; the % refers to the signal ratio; also: potency is read from the fitted curve at half-maximal effect)
In short: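 Phospho-H2AX Ser139 measured by HTRF (ex 320 nm; em 665 and 620 nm) after 24 hr antibody incubation. Compounds, 15 concentrations, 0.76% DMSO, were applied to CHO-K1 cells for 3hr at 37C before lysis.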

[2] = qHTS assay to identify small molecule agonists of the hypoxia (HIF-1) signaling pathway (AID 1224846; active = well fitted activation curve with a large enough effect in the signal ratio in the repeat runs, not every such curve was filed as active; the % refers to the signal ratio)
In short: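 In ME-180 cells bearing an HRE-bla construct, 17 h treatment with DMSO-dissolved compounds at 37C was followed by CCF4-AM loading to quantify reporter induction.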

[3] = qHTS assay to identify small molecule antagonists of the estrogen related receptor (ERR) signaling pathway from Tox21 library (AID 1224848); also: nearly all actives have a fitted effect of over 50% in size; also: potency is read from the fitted curve at half-maximal effect
In short: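 ERR cell line, 2,000 cells/well. 6 h settle, then compound (DMSO) added; 18 h at 37 C; ONE-Glo luminescence after 30 min RT.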

[4] = qHTS assay to identify small molecule agonists of the estrogen related receptor (ERR) signaling pathway from Tox21 library (AID 1224849; calls by dose curve; also: nearly all actives have a fitted effect of over 15% in size); details: ERR reporter cell line, ONE-Glo luciferase, 18 h; at 92.4 µM (top of the series) unless noted
In short: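 Reporter cells (ERR, NTP source) treated with Tox21 10K compounds 18 h, 37 C. Readout: ONE-Glo luminescence, 30 min RT.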

[5] = qHTS RealTime-Glo MT Cell Viability Assay in HepG2 cells - 24 hour (AID 1224867); also: nearly all actives have a fitted effect of over 50% in size
In short: (§1)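 Tox21 10K library screened in qHTS format on HepG2 cells carrying RealTime-Glo reagents. Compounds were added after a 5 h preincubation, and the luminescent signal from continuous culture was measured repeatedly during 40 h treatment.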

[6] = A CellTox Green Cytotoxicity Assay to monitor cytotoxicity in HEK293 cells - 0 hour (AID 1224869); also: nearly all actives have a fitted effect of over 50% in size
In short: (§2)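 Homogeneous no-lysis format: HEK293 cell suspension mixed with CellTox Green reagent, seeded, incubated 5 h at 37 C/5% CO2, then dosed by pintool with compound in DMSO.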

[7] = qHTS RealTime-Glo MT Cell Viability Assay in HepG2 cells - 40 hour (AID 1224870); also: nearly all actives have a fitted effect of over 50% in size; also: potency is read from the fitted curve at half-maximal effect
In short: (§3)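 Real-time viability: cells seeded at 600 per well together with NanoLuc and cell-permeant prosubstrate, compounds added after 5 h incubation. Luminescence tracked at 0, 8, 16, 24, 32 and 40 h of exposure.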

[8] = A CellTox Green Cytotoxicity Assay to monitor cytotoxicity in HEK293 cells - 40 hour (AID 1224871); also: nearly all actives have a fitted effect of over 45% in size
In short: as §2

[9] = qHTS RealTime-Glo MT Cell Viability Assay in HEK293 cells - 16 hour (AID 1224872); also: nearly all actives have a fitted effect of over 50% in size; also: potency is read from the fitted curve at half-maximal effect
In short: (§4)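 Luminescence generated by NanoLuc from substrate produced by living HEK293 cells served as the viability signal. Each value reflects the reading at its stated time point during continuous 40 h compound exposure at 37 C.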

[10] = qHTS RealTime-Glo MT Cell Viability Assay in HepG2 cells - 8 hour (AID 1224873); also: nearly all actives have a fitted effect of over 55% in size
In short: as §3

[11] = qHTS RealTime-Glo MT Cell Viability Assay in HEK293 cells - 40 hour (AID 1224874); details: RealTime-Glo luminescence; max response: hits give low values; also: nearly all actives have a fitted effect of over 50% in size; also: potency is read from the fitted curve at half-maximal effect
In short: (§5)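 Measured as luminescence from the same continuously cultured HEK293 wells at successive time points (0, 8, 16, 24, 32, 40 h) after compound addition. Reagent present from seeding; dosing at 5 h; incubation 37 C.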

[12] = A CellTox Green Cytotoxicity Assay to monitor cytotoxicity in HEK293 cells - 24 hour (AID 1224875); also: nearly all actives have a fitted effect of over 45% in size
In short: as §2

[13] = A CellTox Green Cytotoxicity Assay to monitor cytotoxicity in HepG2 cells - 16 hour (AID 1224876); also: nearly all actives have a fitted effect of over 45% in size; also: potency is read from the fitted curve at half-maximal effect
In short: (§6)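 Fluorescent DNA-binding dye, 600 HepG2 cells/well, 5 h preincubation then compound in DMSO; same plates read at 0–40 h, 37 C.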

[14] = qHTS RealTime-Glo MT Cell Viability Assay in HepG2 cells - 32 hour (AID 1224877); also: nearly all actives have a fitted effect of over 55% in size; also: potency is read from the fitted curve at half-maximal effect
In short: as §1

[15] = A CellTox Green Cytotoxicity Assay to monitor cytotoxicity in HepG2 cells - 24 hour (AID 1224878); also: nearly all actives have a fitted effect of over 45% in size; also: potency is read from the fitted curve at half-maximal effect
In short: as §6

[16] = A CellTox Green Cytotoxicity Assay to monitor cytotoxicity in HepG2 cells - 40 hour (AID 1224879); also: nearly all actives have a fitted effect of over 40% in size; also: potency is read from the fitted curve at half-maximal effect
In short: as §6

[17] = qHTS RealTime-Glo MT Cell Viability Assay in HEK293 cells - 0 hour (AID 1224880)
In short: as §5

[18] = A CellTox Green Cytotoxicity Assay to monitor cytotoxicity in HEK293 cells - 32 hour (AID 1224881); also: nearly all actives have a fitted effect of over 40% in size
In short: as §2

[19] = qHTS RealTime-Glo MT Cell Viability Assay in HEK293 cells - 32 hour (AID 1224868); also: nearly all actives have a fitted effect of over 50% in size; also: potency is read from the fitted curve at half-maximal effect
In short: as §4

[20] = qHTS assay to identify small molecule agonists of H2AX - cell viability counter screen (AID 1224847; calls by dose curve; also: nearly all actives have a fitted effect of over 30% in size; also: potency is read from the fitted curve at half-maximal effect)
In short: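 CHO-K1 wt, 1000 cells/well, o/n 37C; cpds 15 conc, 3 h 37C, 0.76% DMSO; CellTiter-Glo, 30 min RT, luminescence.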
% is scaled to controls: 0 for no effect and ±100 for the full control effect.

CCCCOC(=O)C(C)CC (stereo unspecified)
inactive: Potency [1] | outcome [2] | Potency [3] | activity change, positive = activation [4] 6.06% | Potency [5] | Potency [6] | Potency [7] | Potency [8] | Potency [9] | Potency [10] | max response [11] 1.36% | Potency [12] | Potency [13] | Potency [14] | Potency [15] | Potency [16] | Potency [17] | Potency [18]

CCCCCCCCCCCCCc1ccccc1
inactive: Potency [1] | outcome [2] | Potency [5] | Potency [19] | Potency [6] | Potency [7] | Potency [8] | Potency [9] | Potency [10] | max response [11] -7.71% | Potency [13] | Potency [14] | Potency [15] | Potency [16] | Potency [17] | Potency [18]

CC(C)CCOCCC(C)C
inactive: Potency [1] | outcome [2] | Potency [3] | activity change, positive = activation [4] -1.03% | Potency [5] | Potency [19] | Potency [6] | Potency [7] | Potency [8] | Potency [9] | Potency [10] | max response [11] 7.57% | Potency [12] | Potency [13] | Potency [14] | Potency [15] | Potency [16] | Potency [18]

C[Si](C)O[Si](C)C
inactive: Potency [1] | outcome [2] | Potency [5] | Potency [6] | Potency [7] | Potency [8] | Potency [9] | Potency [10] | Potency [13] | Potency [14] | Potency [15] | Potency [17] | Potency [18]

Cc1c(C)n(Cc2ccccc2)c2ccc(C(=O)OCCN(C)C)cc12
inactive: outcome [2] | Potency [3] | activity change, positive = activation [4] -7.81% [at 42.5 µM] | Potency [6] | Potency [9] | Potency [17]
active: Potency [1] 6.19 µM | Potency [7] 23.9 µM | Potency [13] 23.9 µM | Potency [14] 23.9 µM | Potency [15] 23.9 µM | Potency [16] 23.9 µM

CC1CCCCC1
inactive: Potency [1] | outcome [2] | Potency [5] | Potency [19] | Potency [6] | Potency [7] | Potency [8] | Potency [9] | Potency [10] | max response [11] 5.61% | Potency [12] | Potency [13] | Potency [14] | Potency [15] | Potency [16] | Potency [17]

CCCCCCCC/C=C/CCCOC(C)=O
inactive: Potency [1] | outcome [2] | Potency [3] | activity change, positive = activation [4] 1.58% | Potency [5] | Potency [19] | Potency [6] | Potency [7] | Potency [8] | Potency [9] | Potency [10] | max response [11] 4.7% | Potency [12] | Potency [13] | Potency [14] | Potency [15] | Potency [17] | Potency [18]

CC(C)c1ccccc1N
inactive: Potency [1] | outcome [2] | Potency [3] | activity change, positive = activation [4] 3.39% | Potency [5] | Potency [19] | Potency [6] | Potency [8] | Potency [9] | Potency [10] | Potency [13] | Potency [14] | Potency [15] | Potency [16] | Potency [18]

CCc1c(Br)c(Br)c(Br)c(Br)c1Br
inactive: Potency [1] | outcome [2] | Potency [3] | activity change, positive = activation [4] -5.33% | Potency [5] | Potency [19] | Potency [6] | Potency [8] | Potency [9] | Potency [10] | max response [11] 4.82% | Potency [12] | Potency [13] | Potency [14] | Potency [15] | Potency [16] | Potency [17] | Potency [18]

O=C(Nc1ccc(Cl)cc1)Nc1ccc(Cl)c(C(F)(F)F)c1
inactive: Potency [1] | activity change, positive = activation [4] -40.9% [at 42.5 µM] | Potency [6] | Potency [10] | Potency [12] | Potency [13] | Potency [17]
active: Potency [20] 22 µM | Potency [3] 3.76 µM | Potency [19] 4.77 µM | Potency [9] 8.49 µM | Potency [11] 5.35 µM

CC1(C)C(=O)N(CO)C(=O)N1CO
inactive: Potency [1] | outcome [2] | Potency [5] | Potency [6] | Potency [7] | Potency [9] | Potency [10] | max response [11] 2.01% | Potency [13] | Potency [14] | Potency [15] | Potency [16] | Potency [17]

Clc1ccc(C(c2ccccc2Cl)C(Cl)Cl)cc1 (stereo unspecified)
active: Potency [1] 113 µM | Potency [20] 101 µM
inactive: Potency [5] | Potency [6] | Potency [7] | Potency [8] | max response [11] -26.4% | Potency [12] | Potency [13] | Potency [14] | Potency [15] | Potency [16] | Potency [17]

CC(=O)Oc1ccc(C2(c3ccc(OC(C)=O)cc3)C(=O)Nc3ccccc32)cc1
inactive: Potency [1] | Potency [20] | Potency [3] | activity change, positive = activation [4] -9.03% [at 42.5 µM] | Potency [5] | Potency [19] | Potency [6] | Potency [7] | Potency [8] | Potency [9] | Potency [10] | max response [11] -6.95% | Potency [12] | Potency [13] | Potency [14] | Potency [15] | Potency [16] | Potency [17] | Potency [18]
